Source: PubChem BioAssay
“And” between values parts separate entries of the source, which are not always exact repeats. Equal values may be shown once. Inconclusive results are not listed. The source made the active and inactive calls. Unless noted, no cut-off is given here; in the data, nearly all actives have AC50 up to about 26 µM.

Assays:
[1] = viability loss in pontine glioma line – cell-based, SU-DIPG-XXV, MIPE5.0, CellTiter-Glo, qHTS, dose response (AID 1347065); conditions: CellTiter-Glo ATP luminescence;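 note: cells exposed to compound for 48 hours before ATP readout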
[2] = SU-DIPG-VI glioma cell viability, MIPE4.0 library, CellTiter-Glo luminescence, qHTS (AID 1347066; cut-off not given, nearly all actives have AC50 up to about 30 µM;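 note: cells exposed to compound for 48 hours before readout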); conditions: CellTiter-Glo ATP luminescence
[3] = JHH-DIPG-1 glioma cell viability, MIPE5.0 library, CellTiter-Glo luminescence, qHTS (AID 1347067); conditions: JHH-DIPG-1 glioma viability, CellTiter-Glo ATP luminescence;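 note: cells exposed to compound for 48 hours before readout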
[4] = SU-DIPG-XXV glioma cell viability, MIPE5.0 library, qHTS (AID 1347068; cut-off not given, nearly all actives have IC50 up to about 30 µM;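 for IC50: cells exposed to compound for 48 hours before viability readout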)
[5] = sensitizers of A549 cells to miR-34 induction, primary screen, imaging, A549 dox-inducible miR-34, nuclei and caspase counts (AID 1347080;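 active = compounds whose cell count with miR-34 switched on is under 0.7 times the count with it off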); conditions: A549 miR-34 inducible, Hoechst nuclei count, 48 h
[6] = survival rescue of mitochondrial mutant cells in low glucose, primary screen, MELAS cybrids, Rieske KO mouse fibroblasts, CellTiter-Glo (AID 1508586;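 active = mean z-score across replicates of 1.96 or higher in either the MELAS or the Rieske mutant cell line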;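 note: z relative to plate mean and SD of compound and empty wells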)
[7] = target: NAD(+) hydrolase SARM1 (Homo sapiens) (UniProt Q6SZW1); assay: SARM1 TIR NADase inhibitors, cell lysate, NAD-Glo luminescence (AID 1508614;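 active = compound whose remaining NAD level is above about 45 nM, limit read from the data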;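 note: higher remaining NAD means stronger inhibition of SARM1 NADase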); conditions: SAM-TIR HEK293T lysate NADase, at 1 µM, stronger effect = higher value
NAD(+) hydrolase SARM1 (Homo sapiens), sequence (Q6SZW1 whole entry, looked up, the tested form may be a part): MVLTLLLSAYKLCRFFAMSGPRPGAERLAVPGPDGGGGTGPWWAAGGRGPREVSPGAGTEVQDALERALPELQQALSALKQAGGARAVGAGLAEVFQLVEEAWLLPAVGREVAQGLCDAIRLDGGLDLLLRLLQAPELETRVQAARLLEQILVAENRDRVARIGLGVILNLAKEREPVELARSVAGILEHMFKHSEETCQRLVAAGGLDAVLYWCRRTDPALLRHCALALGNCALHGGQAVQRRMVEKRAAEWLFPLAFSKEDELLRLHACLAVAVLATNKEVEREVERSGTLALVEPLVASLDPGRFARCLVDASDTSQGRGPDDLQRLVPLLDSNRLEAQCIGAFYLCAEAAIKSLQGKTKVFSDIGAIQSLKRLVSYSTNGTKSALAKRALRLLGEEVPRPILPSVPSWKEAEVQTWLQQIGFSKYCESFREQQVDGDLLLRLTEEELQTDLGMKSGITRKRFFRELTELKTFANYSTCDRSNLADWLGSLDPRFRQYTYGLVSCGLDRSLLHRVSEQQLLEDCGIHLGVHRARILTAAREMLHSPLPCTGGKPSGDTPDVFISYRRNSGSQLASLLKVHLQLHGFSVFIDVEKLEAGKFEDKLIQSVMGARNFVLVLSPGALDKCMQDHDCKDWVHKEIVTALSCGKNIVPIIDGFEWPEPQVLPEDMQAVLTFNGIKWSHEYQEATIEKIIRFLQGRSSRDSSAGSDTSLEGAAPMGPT

[8] = target: Mitogen-activated protein kinase 7 (Homo sapiens) (UniProt Q13164); assay: ERK5 transactivation activators in reporter cells, primary screen, cell-based, HTS (AID 1508626;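 active = luciferase signal above three times the same-plate solvent-only control wells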;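 note: luciferase driven by Gal4-ERK5 fusion binding five Gal4 sites before minimal TATA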); conditions: HeLa Gal4-ERK5 transactivation, 18 h, at 5 µM, stronger effect = higher value
Mitogen-activated protein kinase 7 (Homo sapiens), sequence (Q13164 whole entry, looked up, the tested form may be a part): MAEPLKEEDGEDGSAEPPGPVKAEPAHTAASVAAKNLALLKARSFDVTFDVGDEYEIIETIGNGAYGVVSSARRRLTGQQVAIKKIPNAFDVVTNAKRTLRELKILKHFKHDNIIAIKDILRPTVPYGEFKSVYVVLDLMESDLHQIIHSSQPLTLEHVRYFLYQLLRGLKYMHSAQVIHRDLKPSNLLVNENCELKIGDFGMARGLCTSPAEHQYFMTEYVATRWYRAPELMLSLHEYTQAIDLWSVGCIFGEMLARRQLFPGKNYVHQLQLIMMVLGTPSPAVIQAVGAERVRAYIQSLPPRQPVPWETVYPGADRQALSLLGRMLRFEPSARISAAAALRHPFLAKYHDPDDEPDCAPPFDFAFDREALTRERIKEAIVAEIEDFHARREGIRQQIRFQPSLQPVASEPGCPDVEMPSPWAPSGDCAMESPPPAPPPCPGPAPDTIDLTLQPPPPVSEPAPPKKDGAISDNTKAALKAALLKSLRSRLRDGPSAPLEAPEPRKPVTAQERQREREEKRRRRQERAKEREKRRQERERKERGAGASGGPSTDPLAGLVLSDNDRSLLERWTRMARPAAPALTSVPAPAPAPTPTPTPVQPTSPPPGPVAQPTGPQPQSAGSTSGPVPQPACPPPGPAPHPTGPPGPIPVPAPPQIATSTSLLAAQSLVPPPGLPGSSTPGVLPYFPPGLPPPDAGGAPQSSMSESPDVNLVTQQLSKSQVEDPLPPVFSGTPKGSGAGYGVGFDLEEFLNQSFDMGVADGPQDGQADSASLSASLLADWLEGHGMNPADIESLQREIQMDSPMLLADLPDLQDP

[9] = viability rescue of complex I mutant cybrids, primary screen, cell-based, galactose medium, ATP luminescence (AID 1645843;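 active = z-score of at least 1.8 in each of two replicates, scored against plate mean and spread of sample wells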;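 note: positive z means more ATP and so rescue of galactose-driven cybrid death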); conditions: complex I mutant cybrid cells, 72 h, stronger effect = higher value
[10] = stronger effect = lower value, cell number ratio, induced over uninduced
[11] = measured here: relative caspase fold change +Dox/-Dox
[12] = measured here: total cells with miR-34 induction, stronger effect = lower value
[13] = measured here: total cells without miR-34 induction
[14] = MELAS cybrid survival, CellTiter-Glo 48 h, stronger effect = higher value
[15] = Rieske KO mouse fibroblast survival, CellTiter-Glo 72 h

CC1(C)O[C@@H]2C[C@H]3[C@@H]4C[C@H](F)C5=CC(=O)C=C[C@]5(C)[C@@]4(F)[C@@H](O)C[C@]3(C)[C@]2(C(=O)CO)O1
outcome [1]: inactive | outcome [2]: inactive | outcome [3]: inactive | outcome [4]: inactive | fold change [5, 10]: 0.962 (inactive) and 0.858 (inactive) | fold change [5, 11]: 2.42 and 1.12 | cell count [5, 12]: 7620 and 6920 | cell count [5, 13]: 7920 and 8070 | z-score [6, 14]: 0.713 (inactive) and 0.472 (inactive) | z-score [6, 15]: 0.469 and 1.67 | remaining NAD [7]: 10 nM (inactive) | luciferase signal [8]: 124 AU (inactive) | z-score [9]: -0.48 (inactive) and 0.45 (inactive)

CC1=C(C)C(=O)C(C(CCCCCC(=O)O)c2ccccc2)=C(C)C1=O (configuration not stated)
outcome [1]: inactive | outcome [2]: inactive | outcome [3]: inactive | outcome [4]: inactive | fold change [5, 10]: 0.907 (inactive) | fold change [5, 11]: 0.844 | cell count [5, 12]: 9450 | cell count [5, 13]: 10400 | remaining NAD [7]: 10 nM (inactive)

CCCCN(CCCC)CCC(O)c1cc2c(Cl)cc(Cl)cc2c2cc(C(F)(F)F)ccc12 (configuration not stated)
AC50 [1]: 23.5 µM (active) | AC50 [2]: 23.5 µM (active) | AC50 [3]: 16.6 µM (active) | IC50 [4]: 20.9 µM (active) | fold change [5, 10]: 0.972 (inactive) | fold change [5, 11]: 0.81 | cell count [5, 12]: 8330 | cell count [5, 13]: 8580 | z-score [6, 14]: -1.05 (inactive) | z-score [6, 15]: -0.678
